Where “and” joins values, the source holds several entries; their conditions need not be identical. Equal entries are not always repeated. Calls of active or inactive are those of the source. Rule for the calls: active = hit-call score of the fitted dose curve at least 0.9, where 1 is the maximum; inactive = score below 0.9.

Read-out in experiment [1]: Macrophage colony-stimulating factor (MCSF), CSF1 (gene 1435)
Put plainly: BSK_hDFCGF_MCSF: BioMAP Diversity Plus: hDFCGF Assay for Macrophage colony-stimulating factor (MCSF) Biomarker Activity (AID 2283060). Particulars: primary human foreskin fibroblasts; actives raise or lower the signal. The gist of the method:
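Human foreskin primary fibroblasts were treated with test chemical for 24 h, and M-CSF was then measured by ELISA. Data were fitted bidirectionally against DMSO as the negative control and activity baseline.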

A short description of experiment [2]: BSK_hDFCGF_SRB: Viability Assessment in the BioMAP Diversity Plus: hDFCGF Assay (AID 2283061).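 Note: cells exposed to compound for 24 h before the read.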 Particulars: primary human foreskin fibroblasts. The essentials:
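Human foreskin primary fibroblasts were treated with compound and assessed 24 h after dosing. Total protein was measured by sulforhodamine B staining (0.1% SRB after 10% TCA fixation, 560 nm read) as a cytotoxicity marker, with bidirectional fitting against DMSO baseline.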

Read-out in experiment [3]: TIMP metallopeptidase inhibitor 1 (TIMP1), TIMP1 (gene 7076)
Put plainly: BSK_hDFCGF_TIMP1: BioMAP Diversity Plus: hDFCGF Assay for TIMP metallopeptidase inhibitor 1 (TIMP1) Biomarker Activity (AID 2283062). Particulars: primary human foreskin fibroblasts; actives raise or lower the signal. The gist of the method: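 Primary human foreskin fibroblasts in the hDFCGF system were dosed with compound for 24 h, then TIMP-1 was measured by ELISA. Activity was fitted bidirectionally relative to DMSO control; parallel SRB staining assessed cytotoxicity.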

Read-out in experiment [4]: Monokine induced gamma interferon (MIG), CXCL9 (gene 4283)
Put plainly: BSK_hDFCGF_MIG: BioMAP Diversity Plus: hDFCGF Assay for Monokine induced gamma interferon (MIG) Biomarker Activity (AID 2283063). As to conditions: primary human foreskin fibroblasts; actives raise or lower the signal. The gist of the method: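 ELISA read-out of MIG from primary human dermal fibroblasts 24 h post-dosing. Gain or loss of signal fitted bidirectionally, DMSO as baseline.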

Read-out in experiment [5]: Matrix Metallopeptidase 1 (MMP1), MMP1 (gene 4312)
Nature of the experiment: BSK_hDFCGF_MMP1: BioMAP Diversity Plus: hDFCGF Assay for Matrix Metallopeptidase 1 (MMP1) Biomarker Activity (AID 2283064). Particulars: primary human foreskin fibroblasts; actives raise or lower the signal. The gist of the method:
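MMP1 levels quantified by ELISA 24 h after dosing human dermal fibroblast cultures, with parallel SRB total-protein staining for overt cytotoxicity. Data fitted in both directions against DMSO baseline.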

Read-out in experiment [6]: Vascular cell adhesion molecule 1 (VCAM1), VCAM1 (gene 7412)
Nature of the experiment: BSK_hDFCGF_VCAM1: BioMAP Diversity Plus: hDFCGF Assay for Vascular cell adhesion molecule 1 (VCAM1) Biomarker Activity (AID 2283065).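 For AC50: VCAM-1 protein level quantified by ELISA after 24 h chemical exposure.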 Particulars: primary human foreskin fibroblasts; actives raise or lower the signal. The gist of the method:
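Primary human foreskin fibroblasts (hDFCGF system) were dosed with chemical and VCAM-1 was measured by ELISA 24 h later. Bidirectional curve fitting used DMSO as negative control and activity baseline.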

Read-out in experiment [7]: Plasminogen activator inhibitor-1 (PAI1), SERPINE1 (gene 5054)
Nature of the experiment: BSK_hDFCGF_PAI1: BioMAP Diversity Plus: hDFCGF Assay for Plasminogen activator inhibitor-1 (PAI1) Biomarker Activity (AID 2283066). Particulars: primary human foreskin fibroblasts; actives raise or lower the signal. The gist of the method: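 ELISA readout of PAI-1 from primary human skin fibroblast cultures, 24 h after compound addition. Gain or loss of signal was fitted bidirectionally against DMSO baseline.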

Read-out in experiment [8]: Intercellular Adhesion Molecule 1 (ICAM1), ICAM1 (gene 3383)
Nature of the experiment: BSK_KF3CT_ICAM1: BioMAP Diversity Plus: KF3CT Assay for Intercellular Adhesion Molecule 1 (ICAM1) Biomarker Activity (AID 2283067). As to conditions: primary human keratinocytes with fibroblasts; actives raise or lower the signal. The gist of the method:
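Human keratinocyte plus foreskin fibroblast primary co-culture was exposed to chemical for 24 h. ICAM-1 was then quantified by ELISA, and the data were fit bidirectionally against DMSO as the negative control and baseline.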

Read-out in experiment [9]: Interferon-gamma inducible Protein 10 (IP10), CXCL10 (gene 3627)
Put plainly: BSK_KF3CT_IP10: BioMAP Diversity Plus: KF3CT Assay for Interferon-gamma inducible Protein 10 (IP10) Biomarker Activity (AID 2283068). As to conditions: primary human keratinocytes with fibroblasts; actives raise or lower the signal. The gist of the method:
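KF3CT co-culture (keratinocytes + foreskin fibroblasts), 24 h compound, IP-10 by ELISA; bidirectional fit vs DMSO baseline.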

Experiment [10] in a line: BSK_KF3CT_SRB: Viability Assessment in the BioMAP Diversity Plus: KF3CT Assay (AID 2283069). Particulars: primary human keratinocytes with fibroblasts. The gist of the method:
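Cytotoxicity was gauged by SRB staining (0.1% SRB, 10% TCA fixation, 560 nm) of parallel cultures at 24 h. The cells were primary human skin keratinocytes co-cultured with fibroblasts, and activity was fitted in both directions against DMSO.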

Read-out in experiment [11]: Interleukin-1 alpha (IL1a), IL1A (gene 3552)
Nature of the experiment: BSK_KF3CT_IL1a: BioMAP Diversity Plus: KF3CT Assay for Interleukin-1 alpha (IL1a) Biomarker Activity (AID 2283070). As to conditions: primary human keratinocytes with fibroblasts; actives raise or lower the signal. The essentials: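 IL-1a was detected by ELISA 24 h after chemical treatment of a co-culture of human skin keratinocytes and foreskin fibroblasts. Gain or loss of signal was fitted against the DMSO baseline.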

Read-out in experiment [12]: TIMP metallopeptidase inhibitor 2 (TIMP2), TIMP2 (gene 7077)
Nature of the experiment: BSK_KF3CT_TIMP2: BioMAP Diversity Plus: KF3CT Assay for TIMP metallopeptidase inhibitor 2 (TIMP2) Biomarker Activity (AID 2283071). Particulars: primary human keratinocytes with fibroblasts; actives raise or lower the signal. The essentials:
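ELISA readout of TIMP-2 in keratinocyte plus foreskin fibroblast co-cultures (human skin primary cells), 24 h post-dose. Gain or loss of signal fitted relative to DMSO.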

Read-out in experiment [13]: Transforming growth factor beta 1 (TGFb1), TGFB1 (gene 7040)
Nature of the experiment: BSK_KF3CT_TGFb1: BioMAP Diversity Plus: KF3CT Assay for Transforming growth factor beta 1 (TGFb1) Biomarker Activity (AID 2283072). As to conditions: primary human keratinocytes with fibroblasts; actives raise or lower the signal. The gist of the method: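 Read-out: ELISA for TGF-b1 in keratinocyte/foreskin fibroblast human skin co-culture, 24 h after dosing; bidirectional curve fit vs DMSO baseline; gain or loss of signal scored.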

Read-out in experiment [14]: C-C motif chemokine 2 (Homo sapiens) (UniProt P13500)
Put plainly: BSK_KF3CT_MCP1: BioMAP Diversity Plus: KF3CT Assay for Monocyte Chemoattractant Protein 1 (MCP1/CCL2) Biomarker Activity (AID 2283073). Particulars: primary human keratinocytes with fibroblasts; actives raise or lower the signal. The essentials: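 Human keratinocyte plus foreskin fibroblast primary co-culture exposed to chemical for 24 h. MCP-1 levels measured by ELISA. Bidirectional curve fitting relative to DMSO negative control as baseline.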

Read-out in experiment [15]: urokinase plasminogen activator (uPA), PLAU (gene 5328)
Nature of the experiment: BSK_KF3CT_uPA: BioMAP Diversity Plus: KF3CT Assay for urokinase plasminogen activator (uPA) Biomarker Activity (AID 2283075). Particulars: primary human keratinocytes with fibroblasts; actives raise or lower the signal. The essentials: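 ELISA read-out of uPA 24 h after dosing human skin keratinocytes co-cultured with foreskin fibroblasts. Signal change fitted both ways relative to DMSO; sulforhodamine B on parallel cultures marks overt cytotoxicity.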

Read-out in the next experiment: CD40, CD40 (gene 958)
Nature of the experiment: BSK_LPS_CD40: BioMAP Diversity Plus: LPS Assay for CD40 Biomarker Activity (AID 2283076). As to conditions: primary human HUVEC with PBMC; actives raise or lower the signal. The essentials: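 Primary human umbilical vein endothelial cells co-cultured with peripheral blood mononuclear cells, LPS-stimulated, were dosed with chemical and read 24 h later. CD40 levels were measured by ELISA and fitted bidirectionally against DMSO as negative control and baseline.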

Read-out in experiment [16]: E-selectin (Homo sapiens) (UniProt P16581)
Put plainly: BSK_LPS_Eselectin: BioMAP Diversity Plus: LPS Assay for Eselectin Biomarker Activity (AID 2283077). Particulars: primary human HUVEC with PBMC; actives raise or lower the signal. The gist of the method: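 Human umbilical vein endothelial cells co-cultured with peripheral blood mononuclear cells under LPS stimulation; E-selectin measured by ELISA 24 h after chemical dosing. Activity fitted bidirectionally against DMSO as negative control and baseline.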

Read-out in experiment [17]: Interleukin-8 (IL8), CXCL8 (gene 3576)
Put plainly: BSK_LPS_IL8: BioMAP Diversity Plus: LPS Assay for Interleukin-8 (IL8) Biomarker Activity (AID 2283078). Particulars: primary human HUVEC with PBMC; actives raise or lower the signal. The essentials:
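Human umbilical vein endothelial cells co-cultured with PBMC were stimulated with LPS; IL-8 levels were measured by ELISA 24 h after chemical dosing. Activity was fitted bidirectionally against DMSO as negative control and baseline.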

Experiment [18] can be described thus: BSK_LPS_SRB: Viability Assessment in the BioMAP Diversity Plus: LPS Assay (AID 2283079).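 Note: total protein by sulforhodamine B absorbance as a cytotoxicity measure; measured one day after compound addition; fitted in both directions against DMSO so loss or gain of signal counts.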 As to conditions: primary human HUVEC with PBMC. The gist of the method:
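Human umbilical vein endothelial cells co-cultured with PBMC (LPS system) were dosed for 24 h. Total protein was stained with 0.1% sulforhodamine B after 10% TCA fixation, read at 560 nm, and fitted bidirectionally against DMSO baseline.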

Read-out in experiment [19]: Matrix Metallopeptidase 9 (MMP9), MMP9 (gene 4318)
Nature of the experiment: BSK_KF3CT_MMP9: BioMAP Diversity Plus: KF3CT Assay for Matrix Metallopeptidase 9 (MMP9) Biomarker Activity (AID 2283074).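 For AC50: MMP9 protein level quantified by ELISA in the co-culture.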 Particulars: primary human keratinocytes with fibroblasts; actives raise or lower the signal. The gist of the method:
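MMP-9 quantified by ELISA after 24 h chemical treatment of primary human skin keratinocyte/fibroblast co-cultures; gain or loss fitted against DMSO, with parallel SRB staining (0.1% SRB, 560 nm) for overt cytotoxicity.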

E-selectin (Homo sapiens), sequence (P16581 whole entry, looked up): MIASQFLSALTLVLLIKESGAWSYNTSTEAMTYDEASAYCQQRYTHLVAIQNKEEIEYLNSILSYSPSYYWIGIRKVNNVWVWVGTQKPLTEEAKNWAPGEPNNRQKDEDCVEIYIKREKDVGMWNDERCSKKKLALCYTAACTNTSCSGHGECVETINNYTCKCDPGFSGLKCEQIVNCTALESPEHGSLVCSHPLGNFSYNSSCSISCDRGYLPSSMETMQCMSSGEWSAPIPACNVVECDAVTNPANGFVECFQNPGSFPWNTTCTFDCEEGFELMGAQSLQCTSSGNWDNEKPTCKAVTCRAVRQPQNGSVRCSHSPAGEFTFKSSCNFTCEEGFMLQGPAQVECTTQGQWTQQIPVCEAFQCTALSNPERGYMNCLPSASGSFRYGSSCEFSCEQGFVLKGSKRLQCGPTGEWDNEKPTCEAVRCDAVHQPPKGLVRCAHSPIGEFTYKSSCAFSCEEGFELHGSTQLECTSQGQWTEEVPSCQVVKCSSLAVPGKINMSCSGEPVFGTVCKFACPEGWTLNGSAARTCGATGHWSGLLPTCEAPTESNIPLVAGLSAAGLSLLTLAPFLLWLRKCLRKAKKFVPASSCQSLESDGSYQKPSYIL

As usually defined, the AC50 is the concentration giving half of the maximal activity seen. `Cc1ccc(N=Nc2c(O)ccc3ccccc23)c(C)c1`: the AC50 was 10 µM (active) in experiment [1], 5.25 µM (active) in experiment [6] and 4.11 µM (active) in [12]. Moreover, the outcome in [2], in experiment [3], in experiment [4], in experiment [5], in experiment [7] and in experiment [8] was inactive. For the same compound, the outcome in experiment [9], in experiment [10], in experiment [11], in experiment [13], in experiment [14] and in experiment [15] was inactive. For the same compound, the outcome is “inactive” with CD40, CD40 (gene 958); “inactive” in experiment [16]; “inactive” in experiment [17]; “inactive” in [18].

As for `C=CC(=O)OCCC(F)(F)C(F)(F)C(F)(F)C(F)(F)C(F)(F)C(F)(F)C(F)(F)C(F)(F)F`, the outcome in experiment [1], in experiment [2], in [3], in experiment [4], in experiment [5] and in experiment [6] was inactive. For the same compound, the outcome in experiment [7], in experiment [8], in experiment [9], in [10], in experiment [11] and in [12] was inactive. Also, the outcome is “inactive” in [14]; “inactive” in [15]; “inactive” with CD40, CD40 (gene 958); “inactive” in [16]; “inactive” in [17]; “inactive” in [18]. In addition, the AC50 in experiment [19] was 12.6 µM (active) and 8.83 µM (active).

As to `Oc1cc2ccccc2cc1O`, the result in [1], in experiment [2], in [3], in experiment [4], in experiment [5] and in experiment [6] was inactive. For the same compound, the outcome in experiment [7], in experiment [8], in experiment [9], in experiment [10], in experiment [11] and in experiment [12] was inactive. In addition, the outcome is “inactive” in experiment [13]; “inactive” in experiment [14]; “inactive” in experiment [15]; “inactive” in the experiment with CD40, CD40 (gene 958); “inactive” in [16]; “inactive” in [17]. For the same compound, the result in [18] was inactive.

On to `CN(C)CCOC(c1ccccc1)c1ccccc1`, for which the outcome in experiment [2], in [3], in [4], in [5], in [6] and in [7] was inactive. In addition, the outcome in experiment [8], in experiment [9], in experiment [10], in [11], in experiment [12] and in experiment [13] was inactive. The outcome in experiment [14] was “inactive”; in experiment [19], “inactive”; in [15], “inactive”; with CD40, CD40 (gene 958), “inactive”; in experiment [16], “inactive”; in experiment [17] it was “inactive”. For the same compound, the result in experiment [18] was inactive.

Values taken from PubChem BioAssay (EPA / NIEHS).
